The values below come from paper PMC8384837, “Expanding the binding specificity for RNA recognition by a PUF domain”.

One assay concerns the target T1, PUM1 PUF domain R6-CFR (Homo sapiens, UniProt Q14671 828-1176, N1043C;Y1044F;Q1047R).
T1 sequence: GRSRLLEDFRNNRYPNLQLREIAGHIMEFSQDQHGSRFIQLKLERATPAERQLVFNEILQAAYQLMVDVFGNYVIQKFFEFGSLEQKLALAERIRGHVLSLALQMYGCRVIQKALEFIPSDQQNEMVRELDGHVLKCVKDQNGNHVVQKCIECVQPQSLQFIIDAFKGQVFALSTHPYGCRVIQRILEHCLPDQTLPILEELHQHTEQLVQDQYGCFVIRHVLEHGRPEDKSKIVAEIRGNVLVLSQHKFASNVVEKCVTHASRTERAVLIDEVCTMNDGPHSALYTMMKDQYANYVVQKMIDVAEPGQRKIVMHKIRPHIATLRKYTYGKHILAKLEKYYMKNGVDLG
In words: yeast three-hybrid, YBZ-1, SC-Leu-His + 0.5 mM 3-AT, 4 days. The settings on record: tags: N-Gal4 AD-HA kept; label: inside an RPR1-promoter hybrid RNA with tandem MS2 sites; ssRNA. A digest of the protocol:
(§1)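 Pumilio-1 PUF domain libraries, randomized at the three base-contacting residues of each repeat, were co-expressed with matching RNA elements from a centromeric plasmid in strain YBZ-1, which carries a LexA–MS2 coat fusion and a HIS3 reporter. Transformants grew for four days on SC-Leu (input) or on SC-Leu-His + 0.5 mM 3-AT (selection), and the repeat regions were PCR-amplified and Illumina-sequenced. The interaction score is the log change in variant frequency from input to selection. That logarithm is base 2, with a pseudocount of 1 where a variant was absent.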
For “GGCUAGAACUAGUGGAUCCCCCGGCGCCCGGCGGCUCGAGCCCGGGUAAGUGAAAAUAGUCUGCAUGCCGCCGGGCGCCAUGCCUGCAGGUCGACUCUAGAAAACAUG”, the binding signal is 4.42 log2 enrichment (interaction score).

With “GGCUAGAACUAGUGGAUCCCCCGGCGCCCGGCGGCUCGAGCCCGGGUAAGUGUAAAUAGUCUGCAUGCCGCCGGGCGCCAUGCCUGCAGGUCGACUCUAGAAAACAUG”, the binding signal was 4.59 log2 enrichment (interaction score).

As to “GGCUAGAACUAGUGGAUCCCCCGGCGCCCGGCGGCUCGAGCCCGGGUAAGUGCAAAUAGUCUGCAUGCCGCCGGGCGCCAUGCCUGCAGGUCGACUCUAGAAAACAUG”, the binding signal was 6.28 log2 enrichment (interaction score).

In a further assay the target is PUM1 PUF domain R5-RKG (Homo sapiens, UniProt Q14671 828-1176, C1007R;R1008K;Q1011G). The description is as above. The settings on record: tags: N-Gal4 AD-HA kept; label: inside an RPR1-promoter hybrid RNA with tandem MS2 sites; ssRNA. A digest of the protocol: as §1
On to “GGCUAGAACUAGUGGAUCCCCCGGCGCCCGGCGGCUCGAGCCCGGGUAAGUGUAAAUAGUCUGCAUGCCGCCGGGCGCCAUGCCUGCAGGUCGACUCUAGAAAACAUG”, for which the binding signal was 0.47 log2 enrichment (interaction score).

With “GGCUAGAACUAGUGGAUCCCCCGGCGCCCGGCGGCUCGAGCCCGGGUAAGUGUUAAUAGUCUGCAUGCCGCCGGGCGCCAUGCCUGCAGGUCGACUCUAGAAAACAUG”, the binding signal is 2.88 log2 enrichment (interaction score).

On to “GGCUAGAACUAGUGGAUCCCCCGGCGCCCGGCGGCUCGAGCCCGGGUAAGUGUCAAUAGUCUGCAUGCCGCCGGGCGCCAUGCCUGCAGGUCGACUCUAGAAAACAUG”, for which the binding signal was 2 log2 enrichment (interaction score).

The next assay concerns the target PUM1 PUF domain R5-SRK (Homo sapiens, UniProt Q14671 828-1176, C1007S;Q1011K). The assay is described as above. The settings on record: tags: N-Gal4 AD-HA kept; label: inside an RPR1-promoter hybrid RNA with tandem MS2 sites; ssRNA. A digest of the protocol:
as §1
In the case of “GGCUAGAACUAGUGGAUCCCCCGGCGCCCGGCGGCUCGAGCCCGGGUAAGUGUAAAUAGUCUGCAUGCCGCCGGGCGCCAUGCCUGCAGGUCGACUCUAGAAAACAUG”, the binding signal was 3.38 log2 enrichment (interaction score).

“GGCUAGAACUAGUGGAUCCCCCGGCGCCCGGCGGCUCGAGCCCGGGUAAGUGUUAAUAGUCUGCAUGCCGCCGGGCGCCAUGCCUGCAGGUCGACUCUAGAAAACAUG”: the binding signal is 5.28 log2 enrichment (interaction score).

“GGCUAGAACUAGUGGAUCCCCCGGCGCCCGGCGGCUCGAGCCCGGGUAAGUGUCAAUAGUCUGCAUGCCGCCGGGCGCCAUGCCUGCAGGUCGACUCUAGAAAACAUG”: the binding signal was 2.72 log2 enrichment (interaction score).

As to “GGCUAGAACUAGUGGAUCCCCCGGCGCCCGGCGGCUCGAGCCCGGGUAAGUGUGAAUAGUCUGCAUGCCGCCGGGCGCCAUGCCUGCAGGUCGACUCUAGAAAACAUG”, the binding signal was 3.42 log2 enrichment (interaction score).
